# Shown are actives, neighbours in structure and some others; about 11% of the full set was active somewhere.
# HCV inh: blocks hepatitis C virus | AID 651820 | hit rate 3.4% among 340,000 | Potency, µM (series often up to 41.8 µM), most hits filed as inhibitors | Huh7.5.1 HCVcc-Cre infection, luciferase reporter, 44 h
#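 Whole-lifecycle infectious HCVcc-Cre system; cells 1,000/well, compound then virus (~0.5 moi) added 4 h after plating, 44 h culture. Luciferase read 15 sec following 15 min substrate incubation, room temp.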
# AmpC inh detg: blocks E. coli AmpC beta-lactamase in detergent assay; P00811; hit rate 0.041% among 370,000; Potency, µM (series often up to 114 µM), most hits filed as inhibitors; AmpC hydrolysis of nitrocefin, absorbance 480 nm, 0.01% Triton; AID 485294; note: nearly all actives have a fitted effect of over 25% in size
# Target sequence (P00811 whole entry, looked up): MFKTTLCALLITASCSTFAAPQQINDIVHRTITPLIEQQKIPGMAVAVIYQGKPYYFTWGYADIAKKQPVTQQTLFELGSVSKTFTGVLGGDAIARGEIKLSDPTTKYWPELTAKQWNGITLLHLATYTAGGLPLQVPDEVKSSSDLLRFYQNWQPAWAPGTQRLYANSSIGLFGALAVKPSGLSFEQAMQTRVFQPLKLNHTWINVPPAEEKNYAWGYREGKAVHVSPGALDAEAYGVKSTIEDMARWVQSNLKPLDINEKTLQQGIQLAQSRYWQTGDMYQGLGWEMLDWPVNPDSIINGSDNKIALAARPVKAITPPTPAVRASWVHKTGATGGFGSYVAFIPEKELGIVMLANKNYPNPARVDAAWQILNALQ
#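 AmpC (5.3 nM in the dispensed reagent) in 20 mM phosphate pH 7.0 with 0.01% (detergent screen) or 0.0001% Triton X-100 was preincubated with compounds for 15 min at room temperature. Nitrocefin was then added from an 800 uM solution, and hydrolysis was followed at 480 nm.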
# Pf growth 96h: P. falciparum growth inhibition at 96 hour, primary screen for plastid delayed-death inhibitors; P. falciparum luciferase reporter growth, 96 h; hit rate 6.9% among 320,000; Potency, µM (titrated, usually from 28.7 µM), actives largely listed as inhibitors
#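 Erythrocytes infected with luciferase-expressing P. falciparum were dispensed at 2% hematocrit and 0.05% parasitemia (final), then incubated with compounds 96 hours at 37 C in 5% CO2. Luminescence after detection reagent addition reported growth.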
# Pf growth 48h: P. falciparum growth inhibition at 48 hours (one generation) | P. falciparum luciferase growth in erythrocytes, 48 h | Potency, µM (series often up to 28.7 µM), hits mostly inhibitors | hit rate 5.9% among 310,000 | AID 504832
#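 Luciferase-expressing P. falciparum in infected erythrocytes (2% hematocrit, 0.1% parasitemia final) in RPMI 1640/0.5% Albumax were exposed to compound for 48 hours at 37 C, 5% CO2; growth read as luminescence.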
# AMA1-RON2 inh: AMA1-RON2 (P. falciparum) interaction inhibition. AlphaScreen AMA1-biotinylated RON2 peptide binding. Potency, µM (series often up to 58.2 µM), usual class: inhibitors. hit rate 0.2% among 360,000. AID 720542; note: nearly all actives have a fitted effect of over 45% in size
#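 AMA1 (3D7) with his tag at 25 nM final met compounds first, then biotinylated RON2 peptide at 25 nM; detection used donor plus acceptor beads, 10 µg/mL apiece, read by AlphaScreen after 30 min at room temperature.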
# AmpC no deterg: inhibitors of E. coli AmpC beta-lactamase without detergent | P00811 | AmpC nitrocefin hydrolysis, absorbance 480 nm, 0.0001% Triton | Potency, µM (series often up to 57.1 µM), most hits filed as inhibitors | hit rate 0.52% among 330,000; note: nearly all actives have a fitted effect of over 20% in size
#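 AmpC (5.3 nM in the dispensed reagent) in 20 mM phosphate pH 7.0 with 0.01% (detergent screen) or 0.0001% Triton X-100 was preincubated with compounds for 15 min at room temperature. Nitrocefin was then added from an 800 uM solution, and hydrolysis was followed at 480 nm.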
# A number is an active result; - = inactive; ? = inconclusive; . = no result shown; [ ] = dose if it differs, or a comment. Calls come from the whole dose curve; as a rule, active = well fitted curve in the direction sought with a large enough effect; inconclusive = small, poorly fitted or top-dose-only effect, or another doubt; inactive = no such curve, though single readings can be large; an effect the other way counts as inactive or inconclusive.
SMILES,HCV inh,AmpC inh detg,Pf growth 96h,Pf growth 48h,AMA1-RON2 inh,AmpC no deterg
CC(C)OCCCn1c(SCC(N)=O)nc2c(sc3ccccc32)c1=O,.,-,.,.,.,.
Cc1ccc(S(=O)(=O)NCC(Nc2cccc(Cl)c2)c2ccccc2)cc1 (stereo not drawn),.,-,.,.,.,.
S=C(NCc1ccccc1)N/N=C/c1cccs1,?,-,?,7.4µM,-,-
CC(=O)c1ccc(NC(=O)c2ccc(C)c(S(=O)(=O)N3CCOCC3)c2)cc1,-,-,-,?,-,-
Nn1c(CN2CCCCC2)nc2ccccc2c1=O,-,-,2.3µM,-,-,-
CCOc1ccc(CCNC(=O)c2ccc(CS(=O)Cc3ccc(Cl)cc3)o2)cc1 (stereo not drawn),?,-,?,-,-,-
CCOC(=O)c1c(NC(=O)CSc2cn(CCNC(=O)c3ccccc3F)c3ccccc23)sc2c1CCCC2,.,-,.,.,.,.
COC(=O)c1cc(NC(=O)c2cc(-c3ccc(Cl)cc3)oc2C(F)(F)F)ccc1N1CCOCC1,?,-,?,12µM,-,-
Cc1ccc2nc(Nc3nc(CSc4nnc(C)s4)cc(=O)[nH]3)nc(C)c2c1,?,-,3.3µM,?,-,-
CN(Cc1ccccc1)c1ncnc2[nH]ncc12,-,.,.,.,-,.
COc1ccc(N2CCN(C(=O)CCCOc3cc(=O)n(C)c4ccccc34)CC2)cc1,-,-,12µM,?,-,-
COc1ccc(Cn2c(=O)c3cccnc3n(CC(=O)Nc3ccc(C)c(F)c3)c2=O)cc1,.,-,.,.,.,.
Cc1cc(N2CCN(C(=O)c3ccco3)CC2)c2ccccc2n1,-,?,-,-,-,-
Cc1nc(C)c(C(=O)N2CCCC(CCC(=O)NCc3ccc(F)c(F)c3)C2)s1 (stereo not drawn),-,-,9.3µM,-,-,-
COc1ccccc1OCCOC(=O)Nc1ccccc1,-,-,8.3µM,-,-,-
Cc1cc(C(=O)CSc2nc3ccccc3o2)c(C)n1C1CC1,?,-,-,-,-,-
Cc1ccc(CN(Cc2cccn2-c2nnc(N3CCCC3=O)s2)C(=O)Nc2cc(C)cc(C)c2)cc1,.,-,.,.,.,.
CCOC(=O)c1cc2c(=O)n3cccc(C)c3nc2n(Cc2ccco2)c1=NC(=O)c1ccccc1,?,-,12µM,?,-,-
Cc1onc(-c2ccccc2)c1C(=O)N/N=C/c1ccco1,?,-,-,-,-,-
[O-][N+]1=C(c2cccs2)CN(O)C1,-,?,1.7µM,-,-,-
CCCCN1c2cc(C)c(O)cc2C(C(=O)OCC)C1C (stereo not drawn),?,?,-,2.08µM,-,-
CC1=C(C(=O)Nc2ccccc2Br)C2(CCC(C)CC2)OC1=O (stereo not drawn),.,-,.,.,.,.
CCOC(=O)c1ccc(NC(=O)c2cc3sccc3n2Cc2ccc(Cl)cc2)cc1,.,-,.,.,.,.
O=C1Cc2cc(S(=O)(=O)N3CCCCC3)cc3c2N1CCC3,.,-,.,.,.,.
CCc1ccc(C2NC(=O)c3[nH]nc(-c4cccc(OC)c4)c32)cc1 (stereo not drawn),.,-,.,.,.,.
SMILES,HCV inh,AmpC inh detg,Pf growth 96h,Pf growth 48h,AMA1-RON2 inh,AmpC no deterg
CCOc1ccc(S(=O)(=O)N2CCC(C(=O)NCc3ccco3)CC2)cc1,-,-,-,9.28µM,-,-
O=C(NCc1ccco1)C1CCCN(S(=O)(=O)c2ccc(Br)cc2)C1 (stereo not drawn),-,-,14.7µM,-,-,-
S=C(NCc1ccco1)N1CCN(c2nc(-c3ccccc3)cs2)CC1,?,-,-,?,-,-
c1ccc(N2CCN(c3nnc(Cc4cccnc4)c4ccccc34)CC2)nc1,?,-,-,7.4µM,-,-
O=C(NCC(c1ccc2c(c1)OCO2)N1CCOCC1)C(=O)Nc1ccccc1 (stereo not drawn),.,-,.,.,.,.
COc1ccc(S(=O)(=O)N2CCC(C(=O)NCc3ccco3)CC2)cc1,-,-,?,3.29µM,-,-
O=C(CSc1nccn1Cc1ccc(Cl)cc1)Nc1ccc2c(c1)OCCO2,.,-,.,.,.,.
Cc1nc2ccccc2c(=O)n1NC(=O)c1ccc(C(C)(C)C)cc1,-,-,?,-,-,-
CC(C)C(=O)Nc1ccc(COc2ccccc2CN(Cc2ccccc2)C(=O)OC(C)(C)C)cc1,-[8.37 µM],.,.,.,-,.
CCOc1ccc(CNc2ccc3c(c2)ncn3C(C)(C)C)cc1,?,-,-,?,-,-
CCCn1c(=O)c2sccc2n2c(CCCC(=O)Nc3ccc(Oc4ccccc4)cc3)nnc12,.,-,.,.,.,.
CCOC(=O)c1ccc2c(c1)nc(SCC(=O)c1ccco1)n2CC,-,-,-,?,-,-
CN1CCCC(CN2c3ccccc3Sc3ccccc32)C1 (stereo not drawn),?,-,?,?,-,-
COc1ccccc1NC(=O)Cn1c(=O)n(-c2ccc(C)cc2)c(=O)c2ccc(C(=O)NCc3ccco3)cc21,.,-,.,.,.,.
C#CCOCCOCCOCCNc1nc(N2CCN(C(=O)Cn3cc(CC(C)O)nn3)CC2)nc(N2CCN(C(=O)[C@H]([C@@H](C)CC)n3cc(CCCN=C(N)N)nn3)CC2)n1 (stereo partly drawn),-[8.37 µM],-,4.7µM,-,-,-
Cc1ccc(-c2noc(CSc3nnc(Cc4cccs4)n3-c3ccccc3)n2)cc1,?,?,4.7µM,-,-,-
CC(C)N(C(=O)CSc1nc2ccccc2n1Cc1ccccc1)C(C)C,?,-,-,?,-,-
COc1ccccc1NC(=O)C(=O)NCC(c1ccco1)N1CCc2ccccc21 (stereo not drawn),?,?,?,12µM,-,-
Cc1ccc(CNC(=O)CCc2c(C)nc3c4c(C)cc(C)nc4nn3c2C)cc1,.,-,.,.,.,.
CCSc1nnc([C@H](Cc2ccccc2)NC(=O)OC(C)(C)C)o1,-,-,.,-,-,-
CC(C)N1CCc2c(sc(NC(=O)c3ccc(S(=O)(=O)N4CCc5ccccc54)cc3)c2C(N)=O)C1,11µM,-,7.4µM,4.1µM,-,-
Cc1ccc(NS(=O)(=O)c2cccc(C(=O)NNC(=O)c3cccn3C)c2)c(C)c1,-,-,-,-,-,16µM
CN(c1ccccc1)S(=O)(=O)c1cccc(C(=O)NCCc2ccc(O)c(O)c2)c1,?,-,?,13µM,-,-
C=C1CC[C@@H]2[C@](C)(CO)[C@H](O)CC[C@@]2(C)[C@@H]1C/C=C1/C(=O)OCC1O (stereo partly drawn),-,.,.,.,-,.
CCC1CCc2nc3sc(C(=O)Nc4ccc(C)cc4)c(N)c3cc2C1 (stereo not drawn),.,-,.,.,.,.
